Measurements published in the supplement of paper PMC9433436.
± gives the standard deviation of the averaged measurements. Whole data set: some 4,100 sequences, median “relative kcat/Km (krel) vs genomic leader AAAGAU” near 1.7, cut for the highest 2% near 6.5. The full list was thinned out, with the highest values kept by preference.

Target: T1, E. coli RNase P holoenzyme (M1 P RNA + rnpA protein) (UniProt P0A7Y8)
T1 sequence: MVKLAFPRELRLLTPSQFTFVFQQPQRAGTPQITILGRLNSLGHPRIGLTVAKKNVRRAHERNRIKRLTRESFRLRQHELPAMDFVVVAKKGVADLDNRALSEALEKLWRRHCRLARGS
Experiment: relative kcat/Km (krel) vs genomic leader AAAGAU (relative (reference leader = 1)); higher = faster RNase P cleavage
Protocol: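 HTS-Kin: a pool of ptRNA-Met (21C construct) with all 4096 combinations of 5' leader nucleotides N(-6) to N(-1) was processed in vitro by E. coli RNase P (P RNA + rnpA/C5 protein) under multiple-turnover conditions at 37 C, pH 8, 17.5 mM MgCl2. Residual substrate was Illumina-sequenced at several fractions reacted, and relative kcat/Km (krel) was computed by internal competition kinetics, calibrated to the genomic leader (AAAGAU = 1). The listed hexamer is the varied N(-6)..N(-1) leader (DNA letters), and it sits between a fixed 5' stem-loop flank (GCAUGCACGAAAGUGCGUGCUAUGAA) and the mature tRNA-Met starting GGCUACGUAGCUCAGUUGG. Two technical replicates are averaged.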

[1] = fraction of substrate reacted: ~9-10% (9.79% repeat 1, 9.1% repeat 2)
[2] = fraction of substrate reacted: ~13-16% (15.68% repeat 1, 13.17% repeat 2)
[3] = fraction of substrate reacted: ~26-29% (28.66% repeat 1, 26.4% repeat 2)

Row | Sequence | relative kcat/Km [1] | relative kcat/Km [2] | relative kcat/Km [3]
1 | GATTAG | 2.16 ± 2.1 | 2.42 ± 0.093 | 3.68 ± 1.1
2 | ATCGGA | 0.168 ± 0.15 | 0.728 ± 0.66 | 1.28 ± 1.1
3 | TTATAG | 2.25 ± 1.6 | 2.63 ± 0.53 | 4.22 ± 1.9
4 | GACTCC | 3.31 ± 0.62 | 4.26 ± 0.76 | 5.61 ± 2
5 | GTCTGA | 3.86 ± 1.8 | 4.82 ± 1.2 | 6.97 ± 2.6
6 | ATCTAA | 4.39 ± 1.5 | 5.55 ± 1.1 | 8.58 ± 3.4
7 | TTCCTC | 4.47 ± 1.9 | 5.25 ± 0.81 | 6.88 ± 2.5
8 | TTATAA | 3.65 ± 1.4 | 4.53 ± 0.46 | 6.51 ± 2.4
9 | AGAGAT | 0.682 ± 0.45 | 1.15 ± 0.6 | 1.75 ± 0.4
10 | CTCCAC | 4.55 ± 1.9 | 5.88 ± 1.5 | 7.81 ± 3.1
11 | TGCTGA | 1.907 ± 0.0028 | 1.69 ± 0.5 | 2.71 ± 1
12 | AACCGA | 2.67 ± 0.52 | 3.23 ± 0.34 | 4.66 ± 1.2
13 | GCCATC | 2.88 ± 0.72 | 3.43 ± 1.3 | 4.62 ± 1.3
14 | AGATGT | 0.906 ± 0.45 |  | 1.84 ± 1.7
15 | GACAGG |  |  | 1.2 ± 0.042
16 | CACAGC | 3.88 ± 1.2 | 4.31 ± 1.1 | 5.98 ± 2.7
17 | CGTTAC | 3.84 ± 0.72 | 5.28 ± 1.9 | 7.82 ± 2.9
18 | ACGAAA | 1.79 ± 0.39 | 1.66 ± 0.37 | 2.72 ± 1.1
19 | AACCCG |  |  | 0.785 ± 0.38
20 | ATCACT | 3 ± 0.43 | 3.58 ± 1.1 | 4.98 ± 2
21 | TACCAA | 3.31 ± 1.5 | 4.01 ± 0.25 | 6.07 ± 1.9
22 | TTTTCC | 2.77 ± 1.4 | 2.75 ± 0.3 | 3.22 ± 0.98

Row | Sequence | relative kcat/Km [1] | relative kcat/Km [2] | relative kcat/Km [3]
23 | CTTCAT | 4.07 ± 1.5 | 4.78 ± 0.63 | 6.67 ± 2.6
24 | CTCTGA | 4.13 ± 2 | 4.61 ± 0.58 | 6.63 ± 1.7
25 | GACGAA | 3.75 ± 1.5 | 6.07 ± 1.1 | 8.11 ± 2.6
26 | CGAGAG | 0.809 ± 0.14 |  | 0.931 ± 0.1
27 | TGACAA | 3.11 ± 2.1 | 3.72 ± 0.47 | 4.23 ± 1.4
28 | CGCAAT | 1.86 ± 0.36 | 2.82 ± 1.1 | 4.14 ± 1.8
29 | TTCCGC | 4.23 ± 1.3 | 5.35 ± 0.93 | 8.49 ± 3.5
30 | ACATAC | 3.09 ± 1.3 | 3.78 ± 0.48 | 6.1 ± 2.7
31 | ATCGGC |  |  | 1.97 ± 1.5
32 | AAGCAT | 2.34 ± 0.52 | 2.87 ± 1 | 3.28 ± 1.9
33 | TCCATG |  | 1.42 ± 0.26 | 3.46 ± 0.3
34 | GACGAT | 1.52 ± 0.65 | 2.06 ± 1.5 | 2.68 ± 1.1
35 | GTGACT |  | 0.972 ± 0.2 | 1.08 ± 0.28
36 | CCCCGA | 3.63 ± 1.8 | 4.05 ± 0.29 | 4.96 ± 1.9
37 | CCCTCA | 2.47 ± 1.3 | 3.63 ± 0.37 | 3.95 ± 0.28
38 | TATGGT |  |  | 1.77 ± 1.3
39 | GGCTTC | 0.513 ± 0.13 | 1.31 ± 0.14 | 1.7 ± 0.44
40 | CCACCG |  |  | 1.08 ± 0.58
41 | GCAATG |  |  | 1.35 ± 0.34
42 | CCCCAA | 3.03 ± 1.2 | 3.57 ± 0.21 | 4.97 ± 1.6
43 | CCGTGC | 1.254 ± 0.0079 | 0.908 ± 0.54 | 1.84 ± 0.71
44 | GAGCAG |  | 0.164 ± 0.047 | 1.27 ± 0.062

Row | Sequence | relative kcat/Km [1] | relative kcat/Km [2] | relative kcat/Km [3]
45 | CTCTAT | 4.59 ± 0.51 | 6.38 ± 1.7 | 9.17 ± 4
46 | TTCGAA | 5.32 ± 1.2 | 7.22 ± 2.3 | 10.3 ± 4.3
47 | TTTTAA | 4.32 ± 1.7 | 4.88 ± 0.61 | 6.68 ± 2.5
48 | TACCAT | 3.78 ± 1.5 | 5.08 ± 1.6 | 7.73 ± 3.6
49 | AATCAC | 2.09 ± 1.1 | 2.63 ± 0.078 | 4.12 ± 1.3
50 | GTCGCG | 2.3 ± 2.2 | 1.77 ± 0.36 | 3.47 ± 0.87
51 | GGCAAA | 2.21 ± 1 | 3.13 ± 0.17 | 3.46 ± 0.93
52 | CTCGCA | 4.01 ± 1.4 | 4.94 ± 0.48 | 6.71 ± 2.1
53 | CGCTAA | 3.07 ± 0.43 | 3.99 ± 1.2 | 5.96 ± 2.3
54 | GACTGC | 3.44 ± 0.14 | 3.38 ± 0.99 | 4.88 ± 1.6
55 | AAAAGC |  |  | 0.981 ± 0.48
56 | GTTCAT | 3.32 ± 0.77 | 4.43 ± 0.92 | 6.51 ± 3
57 | AACAAG |  | 1.32 ± 0.57 | 3.26 ± 0.69
58 | ATCCTA | 3.22 ± 1.7 | 3.39 ± 0.28 | 4.55 ± 1.7
59 | CTCACC | 2.93 ± 0.11 | 4.4 ± 1.5 | 6.21 ± 2.6
60 | TTCGAG |  | 1.96 ± 0.07 | 4.8 ± 1
61 | TTCTCA | 4.88 ± 2.1 | 5.74 ± 0.87 | 8.21 ± 3.6
62 | CAAAAA | 1.14 ± 0.13 | 0.985 ± 0.72 | 2.42 ± 0.98
63 | TCCTTT | 3.7 ± 1.8 | 4.6 ± 0.8 | 6.89 ± 2.9
64 | TTCGGA |  |  | 1.79 ± 1
65 | GGCCGC | 1.55 ± 0.064 | 1.97 ± 0.17 | 3.73 ± 0.94
66 | GTCTAA | 4.58 ± 0.43 | 7.55 ± 1.7 | 10.1 ± 4.8

Row | Sequence | relative kcat/Km [1] | relative kcat/Km [2] | relative kcat/Km [3]
67 | CACGGA |  |  | 0.766 ± 0.63
68 | TTTTGG | 0.508 ± 0.012 |  | 0.844 ± 0.31
69 | CTTAGC | 2.96 ± 1.3 | 3.29 ± 1.3 | 3.62 ± 0.95
70 | GTCCAC | 5.04 ± 1.9 | 6.06 ± 1.1 | 8.78 ± 3.9
71 | TTCTTC | 4.65 ± 1.6 | 5.94 ± 0.85 | 7.95 ± 3.2
72 | AATTTT | 2.36 ± 0.95 | 2.45 ± 0.43 | 3.35 ± 1
73 | CGCCAT | 3 ± 0.35 | 4.6 ± 1.3 | 6.07 ± 2.5
74 | TGATGT |  | 1.13 ± 1.1 | 1.37 ± 0.91
75 | ATCCGC | 3.93 ± 0.99 | 4.36 ± 1.7 | 6.74 ± 2.5
76 | CCCTGT |  |  | 1.59 ± 0.87
77 | TGCAAT | 0.917 ± 0.7 | 1.18 ± 0.72 | 1.9 ± 0.94
78 | GTCTTT | 4.65 ± 1.2 | 5.87 ± 1.4 | 8.44 ± 3.8
79 | TACATG | 0.765 ± 0.67 | 1.44 ± 0.13 | 3.16 ± 1.2
80 | CACTAC | 4.63 ± 0.25 | 6.82 ± 2.5 | 8.23 ± 3.5
81 | TTGTCG |  |  | 1.07 ± 0.3
82 | TTTGCT | 0.76 ± 0.28 | 0.721 ± 0.56 | 0.983 ± 0.097
83 | ATCTTA | 2.6 ± 0.64 | 3.89 ± 0.59 | 5.74 ± 2.1
84 | GACAGC | 3.44 ± 1 | 4.06 ± 0.54 | 5.59 ± 1.6
85 | CATTGC | 3.51 ± 1.1 | 4.2 ± 0.93 | 5.82 ± 2.3
86 | TGCTAG | 1.97 ± 1.5 | 1.376 ± 0.0054 | 2.44 ± 0.12
87 | GTCAAT | 3.17 ± 0.8 | 4.56 ± 1.9 | 7.14 ± 3.8
88 | GATCAC | 2.93 ± 0.77 | 4.27 ± 1.3 | 5.26 ± 2.1

Row | Sequence | relative kcat/Km [1] | relative kcat/Km [2] | relative kcat/Km [3]
89 | CCTACA | 2.23 ± 1.1 | 1.82 ± 0.36 | 1.9 ± 0.68
90 | GGGCAA |  | 1 ± 0.65 | 1.5 ± 0.79
91 | TCCTTC | 3.75 ± 1.2 | 4.99 ± 0.72 | 6.44 ± 2.3
92 | TGCCGA | 2.99 ± 0.37 | 2.99 ± 1.4 | 4.69 ± 1.9
93 | ATCTCG | 2.52 ± 2 | 2.14 ± 0.37 | 3.55 ± 1.2
94 | TATACA | 1.36 ± 0.29 | 2.13 ± 0.035 | 3.02 ± 1.8
95 | TTCAAT | 4.1 ± 1.6 | 5.53 ± 0.71 | 9.07 ± 3.9
96 | AACTGT | 0.625 ± 0.14 | 0.97 ± 0.59 | 0.608 ± 0.51
97 | GTTCAA | 2.59 ± 1.7 | 3.08 ± 0.83 | 4.21 ± 1.5
98 | ATATAC | 3.5 ± 2.1 | 3.99 ± 0.01 | 6.02 ± 2.1
99 | TATCTA | 2.06 ± 0.75 | 2.24 ± 0.15 | 2.97 ± 1.5
100 | AGTATT | 2.4 ± 0.68 | 3.14 ± 0.3 | 4.91 ± 2.2
101 | ACCGGT |  |  | 1.78 ± 1.1
102 | ATGGCA |  | 1.34 ± 1.2 | 1.01 ± 0.3
103 | AATGCC | 2.38 ± 1.7 | 1.43 ± 0.1 | 1.48 ± 0.22
104 | TGTCGC | 1.87 ± 0.089 | 2.92 ± 1.1 | 5.09 ± 2.2
105 | CGGTCC |  |  | 0.889 ± 0.14
106 | CACACT | 2.56 ± 0.39 | 3.16 ± 0.72 | 4.82 ± 1.5
